For 91 compounds, binding response (% of control) results are on record in PubChem BioAssay AID1439 (NMMLSC, 2008).

Screen size: about 220,000 compounds; about 770 (0.35%) were called active. Roughly 15% stayed inconclusive and do not appear here. Cut-off read from the data, not from the text of the source: active = binding response below about 49% or above about 150%; inconclusive = no clear call, values can overlap the other calls; inactive = in between. The full list was thinned out, with actives kept by preference.

The target of this assay is Guanine nucleotide-binding protein G(o) subunit alpha (Homo sapiens) (UniProt P09471). Nature of the assay: RGS7-Galphao binding modulators, primary screen, biochemical, multiplexed bead flow cytometry (AID 1439).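 Note: fluorescent Galphao held in activated GDP-AlF4 state binding bead-coupled RGS7.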 Particulars: at 10 µM, actives lie on both sides.
Sequence of Guanine nucleotide-binding protein G(o) subunit alpha (Homo sapiens) (P09471 whole entry, looked up): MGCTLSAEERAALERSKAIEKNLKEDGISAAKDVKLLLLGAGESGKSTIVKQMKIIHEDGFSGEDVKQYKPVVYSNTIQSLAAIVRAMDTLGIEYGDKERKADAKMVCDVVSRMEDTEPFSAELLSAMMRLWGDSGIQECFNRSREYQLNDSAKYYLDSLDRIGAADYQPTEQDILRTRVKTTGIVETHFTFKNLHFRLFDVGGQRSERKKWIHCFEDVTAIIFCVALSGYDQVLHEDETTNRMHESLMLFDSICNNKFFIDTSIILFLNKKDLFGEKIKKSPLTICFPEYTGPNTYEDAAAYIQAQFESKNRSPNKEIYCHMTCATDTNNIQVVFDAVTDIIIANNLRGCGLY
For `Cc1cc(C)n2nc(SCC(=O)NC(=O)NCc3ccco3)nc2n1`, the binding response (% of control) was 102% (inactive).
For the compound `O=C(COc1ccc(Cl)cc1)N1CCN(c2cccc(C(F)(F)F)c2)CC1`, the binding response (% of control) is 104% (inactive).
For `CN(CCc1ccccn1)C(=O)CCC1CCCN(Cc2ccccc2OC(F)F)C1` (stereo unspecified), the binding response (% of control) was 102% (inactive).
Take `CN1C(=O)/C(=C/c2ccc(C(=O)NC3CCCC3)cc2)Oc2ccccc21`: the binding response (% of control) was 98.8% (inactive).
In the case of `O=C(CCn1ccc([N+](=O)[O-])n1)Nc1nccs1`, the binding response (% of control) was 97.4% (inactive).
In the case of `CN(C)C(=O)CSc1n[nH]c(-c2ccco2)n1`, the binding response (% of control) was 107% (inactive).
The result for `O=C1NC2(CCCCCC2)C(=O)N1CCS(=O)(=O)Oc1ccccc1` reads 97.1% (inactive).
Take `O=C(CN1CCN(c2ccc(Cl)cc2)CC1)N1CCCC1`: the binding response (% of control) was 102% (inactive).
For `CN1CCN(C(CNS(=O)(=O)c2cccs2)c2cccnc2)CC1` (stereo unspecified), the binding response (% of control) is -9.98% [inhibitor] (active).
The result for `CCOC(=O)c1sc(/N=C/C2=C(O)CC(C)(C)CC2=O)c(C(=O)OCC)c1C` reads 107% (inactive).
`COc1ccc(N2C(=O)/C(=C\c3ccco3)N=C2SCC(N)=O)cc1Cl`: the binding response (% of control) is 93.9% (inactive).
`COc1cc(OC)cc(C(=O)NCCSCc2ccco2)c1`: the binding response (% of control) is 98.2% (inactive).
In the case of `CC(C)CC(=O)N1CCC(O)(CS(=O)(=O)Cc2ccccc2)CC1`, the binding response (% of control) was 103% (inactive).
With `CC(=O)c1ccc(NC(=O)CSC(=S)N2CCCC2)cc1`, the binding response (% of control) was 102% (inactive).
Turning to `Cc1cccc(NC(=S)N2CCCC(c3nc4ccccc4[nH]3)C2)c1` (stereo unspecified), the binding response (% of control) is 106% (inactive).
On to `Cc1c(NC(=S)NC(=O)CCc2ccccc2)c(=O)n(-c2ccccc2)n1C`, for which the binding response (% of control) is 103% (inactive).
As for `Cc1ccc(Cn2ccc(NC(=O)C3C4CCC(C4)C3C(=O)O)n2)cc1` (stereo unspecified), the binding response (% of control) is 99.7% (inactive).
For `Cc1ccc(Cn2ccc(NC(=O)c3cc(C(C)C)on3)n2)cc1` the value was 43.9% [inhibitor] (active).
As to `COc1ccc(CC(=O)n2nc(-c3cccnc3)nc2N)cc1`, the binding response (% of control) is 97.3% (inactive).
For `O=C(O)CCn1c(SCc2cc(=O)n3ccccc3n2)nc2ccsc2c1=O`, the binding response (% of control) is 101% (inactive).
On to `COc1ccc(OC)c(/C=N/NC(=O)CSc2nnc(C)n2-c2ccccc2)c1`, for which the binding response (% of control) is 105% (inactive).
For `CCCCOC(=O)Cn1c(=N)n(CCN(CC)CC)c2ccccc21` the value was 165% (active).
As for `CC(C)(O)C#Cc1ccc(C(=O)N2CCC(C(N)=O)(N3CCCCC3)CC2)cc1`, the binding response (% of control) is 101% (inactive).
`O=S1(=O)CCC(NC(=S)SCc2ccccc2Br)C1` (stereo unspecified): the binding response (% of control) was 97.5% (inactive).
In the case of `Cc1c(NC(=O)c2coc(=O)c(Br)c2)c(=O)n(-c2ccccc2)n1C`, the binding response (% of control) was 101% (inactive).
The result for `Clc1ccc(C2CC(c3cccs3)n3ncnc3N2)cc1Cl` (stereo unspecified) reads 99.3% (inactive); that for `Cc1ccccc1NC(=O)Cn1c(=O)n(CC2CCCO2)c(=O)c2ccccc21` (stereo unspecified), 106% (inactive).
Consider `Cc1c(-c2cccc(Cl)c2)nc2ccccc2c1C(=O)OCC(=O)N(C)C1CCS(=O)(=O)C1` (stereo unspecified), for which the binding response (% of control) is 97% (inactive).
The result for `Cc1cc(C2=NNC(=Nc3ccc(S(=O)(=O)N4CCOCC4)cc3)SC2)c(C)n1CC1CCCO1` (stereo unspecified) reads 104% (inactive).
For the compound `O=S(=O)(c1ccccc1)N(CC(O)CN1CCCCC1)c1ccccc1` (stereo unspecified), the binding response (% of control) is 110% (inactive).
The result for `O=C(Nc1cccc(F)c1)c1ccc(S(=O)(=O)N2CCCC2)cc1` reads 97.7% (inactive); that for `COc1cc(CCC(=O)OCC(=O)Nc2cccc(S(N)(=O)=O)c2)cc(OC)c1OC`, 91.7% (inactive).
On to `CN1CCN(S(=O)(=O)c2ccc(N3CCN(S(=O)(=O)c4cccs4)CC3)nc2)CC1`, for which the binding response (% of control) is 95.4% (inactive).
Turning to `COc1ccc(CCC(=O)OCC(=O)Nc2ccc(C)c(S(=O)(=O)N(C)C)c2)cc1`, the binding response (% of control) is 45.2% [inhibitor] (active).
In the case of `CN(c1ccccc1)c1ccc(/C=c2\s/c(=C(/C#N)C(=O)C(C)(C)C)n(Cc3ccco3)c2=O)cc1`, the binding response (% of control) is 421% (active).
For the compound `COC(=O)CNC(=O)c1ccc(OC2CCN(C(=O)C3CC3)CC2)cc1`, the binding response (% of control) is 105% (inactive).
As to `O=C(Cc1c[nH]c2ccccc12)OCCOC(=O)Cc1c[nH]c2ccccc12`, the binding response (% of control) was 95% (inactive).
`CC(C)OCCCNC(=S)N1CCC(C(=O)c2ccc3c(c2)OCCO3)CC1`: the binding response (% of control) is 105% (inactive).
With `CCOc1cc(NC(=O)c2ccccn2)c(OCC)cc1NC(=O)c1ccc(OC)cc1`, the binding response (% of control) was 107% (inactive).
With `OCCC1CN(Cc2cccc(OC3CCCC3)c2)CCN1Cc1ccsc1` (stereo unspecified), the binding response (% of control) was 102% (inactive).
For the compound `NC(=O)c1ccc(CN2CCC(Cc3ccccc3)CC2)cc1`, the binding response (% of control) was 99.1% (inactive).
Turning to `CCN(CC)CCOc1ccc2c(c1)C(=NNC(=O)c1ccccn1)c1cc(OCCN(CC)CC)ccc1-2`, the binding response (% of control) is 216% (active).
For `CCCn1c(NC(=O)C23CC4CC(CC(O)(C4)C2)C3)nc2ccccc21` the value was 104% (inactive); for `C/C(=N\NC(=O)c1cccc(N2CCCC2=O)c1)c1ccc(N)cc1`, 102% (inactive).
As for `COc1ccc(/C(O)=C2\C(=O)C(=O)N(Cc3ccco3)C2c2ccc(OC)cc2OC)cc1` (stereo unspecified), the binding response (% of control) was 98.7% (inactive).
For `N#C/C(C(=S)Nc1ccccc1)=C1/NN=C(N2CCOCC2)N1c1ccccc1`, the binding response (% of control) was 97.6% (inactive).
As for `O=C(Nc1cccc(F)c1)c1coc(=O)c(Br)c1`, the binding response (% of control) was 45.3% [inhibitor] (active).
Regarding `O=C(CN1C(=O)NC2(CCCCCC2)C1=O)NC1CC1`, the binding response (% of control) is 123% (inactive).
For `Cc1ccc(N(CC(O)CN2CCCC2)S(=O)(=O)c2ccccc2)cc1` (stereo unspecified), the binding response (% of control) was 99.4% (inactive).
Consider `Cc1cc(C)cc(N(C(C)C(=O)Nc2c(C)n(C)n(-c3ccccc3)c2=O)S(C)(=O)=O)c1` (stereo unspecified), for which the binding response (% of control) was 101% (inactive).
For `Cc1c(C(=O)Nc2ccccc2)sc2nc3n(c(=O)c12)CCCCC3` the value was 94.2% (inactive); for `COC(=O)c1ccccc1OCC(=O)N1CCN(c2ccc(Cl)cc2)CC1`, 290% (active).
`CC(C)(C)C(=O)CN1C2=NCCN2c2ccccc21`: the binding response (% of control) is 109% (inactive).
As to `O=C(Nc1ccn(Cc2ccc(F)cc2)n1)c1ccncc1`, the binding response (% of control) was 100% (inactive).
On to `c1ccc2c(NC3C4CC5CC(C4)CC3C5)nc(N3CCOCC3)nc2c1` (stereo unspecified), for which the binding response (% of control) is 100% (inactive).
Consider `O=C(NCc1ccco1)C(=O)c1cn(CC(=O)N2CCCCCC2)c2ccccc12`, for which the binding response (% of control) is 93.9% (inactive).
On to `O=C(CN1CCCCC1)N1c2ccccc2Sc2ccc(C(F)(F)F)cc21`, for which the binding response (% of control) was 27.5% [inhibitor] (active).
Turning to `O=[N+]([O-])c1ccc2c(c1)C(N1CCOCC1)/C(=C/C1(O)CCCCC1)O2` (stereo unspecified), the binding response (% of control) was 100% (inactive).
In the case of `CCOc1ccc(S(=O)(=O)Nc2nccs2)cc1`, the binding response (% of control) is 101% (inactive).
`O=C(NCCCN1CCOCC1)c1ccc([N+](=O)[O-])cc1[N+](=O)[O-]`: the binding response (% of control) is 101% (inactive).
Take `CS/C(=C\[N+](=O)[O-])Nc1ccc(C)cc1`: the binding response (% of control) was 106% (inactive).
As for `CCOCCCNCc1ccc(OCc2ccc(F)cc2)c(OC)c1`, the binding response (% of control) was 103% (inactive).
As for `COc1ccc(C(=O)COC(=O)c2ccc3ccccc3n2)cc1`, the binding response (% of control) was 39% [inhibitor] (active).
For `CCC(=O)N1CCC(C(N)=O)(N2CCCCC2)CC1`, the binding response (% of control) was 161% (active).
In the case of `CCOC(=O)C1=C(C)NC(=O)N(C(C)=O)C1c1ccc(Cl)cc1` (stereo unspecified), the binding response (% of control) is 104% (inactive).
Regarding `Cc1cc2c(c(=O)n1Cc1ccco1)C(c1ccccc1)C(C#N)=C(N)O2` (stereo unspecified), the binding response (% of control) was 101% (inactive).
As for `Cc1cc(C)n(-c2ccc(Cl)c(C(=O)O)n2)n1`, the binding response (% of control) was 96.7% (inactive).
For `O=C(COC(=O)CCc1ccc(S(=O)(=O)N2CCOCC2)cc1)Nc1cccc(Cl)c1` the value was 99.8% (inactive); for `CN(C)c1ccc(/C=N/NC(=O)C(O)c2ccc(Br)cc2)cc1` (stereo unspecified), 101% (inactive); for `CN(C)CCN=c1cc(-c2ccccc2)oc2ccc(Cl)cc12`, 155% (active).
`COC(=O)c1cc2n(n1)CCCNC2=O`: the binding response (% of control) is 106% (inactive).
For `COCCNc1nc2nonc2nc1N(C)Cc1ccc(C)cc1` the value was 101% (inactive).
Turning to `COc1ccc(Br)cc1/C=N/NC(=O)c1cccc(S(=O)(=O)N2CCOCC2)c1`, the binding response (% of control) was 112% (inactive).
As to `CSc1ccc(C(=O)C2CCCN(C(=O)c3ccc(C)nc3)C2)cc1` (stereo unspecified), the binding response (% of control) is 96% (inactive).
For the compound `Cc1ccc(NC(=O)CN2CCCCC2)c2c1CC(C)(C)O2`, the binding response (% of control) was 103% (inactive).
With `CCOc1cc(C(=O)N2CCc3cc(OC)c(OC)cc3C2)ccc1OC(F)F`, the binding response (% of control) is 159% (active).
Take `COCCN(CCOC)S(=O)(=O)c1ccc(/C(O)=C(\C#N)c2nc3ccccc3[nH]2)cc1`: the binding response (% of control) is 104% (inactive).
Consider `CCOC(=O)C1=NOC(Cn2cc(C(C)=O)c(=O)[nH]c2=O)C1` (stereo unspecified), for which the binding response (% of control) was 100% (inactive).
The result for `O=C(CCc1ccccc1)Nc1ccc(NC(=O)C2CCCCC2)nc1` reads 105% (inactive); that for `CCC(=O)Nc1nc(OC)cc(OC)n1`, 99.2% (inactive); that for `O=C(CSc1nnc(-c2cccs2)n1Cc1ccccc1)N1CCc2ccccc2C1`, 102% (inactive).
As to `CCOC(=O)C1Sc2[nH]c(=O)sc2C(c2ccc(Cl)cc2)C1C(=O)OCC` (stereo unspecified), the binding response (% of control) was -17.7% [inhibitor] (active).
For the compound `Cc1ccc(S(=O)(=O)NCCc2nnc3ccc(SCc4cccnc4)nn23)cc1`, the binding response (% of control) was 95.6% (inactive).
As for `CN(CC(=O)NC1CCCCC1)S(=O)(=O)c1ccc(Br)s1`, the binding response (% of control) was 99.1% (inactive).
Consider `CCn1c(=N)n(CC(=O)c2cccc(OC)c2)c2ccccc21`, for which the binding response (% of control) is 96.8% (inactive).
As to `S=C1Nc2cc(Cl)ccc2Sc2ccccc21`, the binding response (% of control) is 100% (inactive).
For the compound `O=C(OCC1O[C@@H](OC(=O)c2cc(O)c(O)c(O)c2)[C@@H](OC(=O)c2cc(O)c(O)c(O)c2)[C@@H](OC(=O)c2cc(O)c(O)c(O)c2)[C@@H]1OC(=O)c1cc(O)c(O)c(O)c1)c1cc(O)c(O)c(O)c1` (stereo partly specified), the binding response (% of control) was 20.5% [inhibitor] (active).
Take `Cc1ccccc1CS(=O)(=O)CC1(O)CCN(C(=O)c2cccc(C(F)(F)F)c2)CC1`: the binding response (% of control) is 157% (active).
For `Cc1c(C(=O)Nc2ccccc2Cl)oc2ccc(S(=O)(=O)N3CCC4(CC3)OCCO4)cc12` the value was 103% (inactive); for `CCc1nnc(NS(=O)(=O)c2ccc(NC(=S)NC(=O)c3cccs3)cc2)s1`, 96.9% (inactive).
On to `CC(Nc1nc(N2CCOCC2)nc2ccccc12)c1ccccc1` (stereo unspecified), for which the binding response (% of control) was 103% (inactive).
